This is an account of results in PubChem BioAssay (NCATS).

Values joined by “and” are separate entries in the source; they are usually repeats but may differ in a detail not shown here. Equal values may be shown once. Inconclusive results are not listed. Where a structure was tested more than once in an assay, its records may differ in their call. Active and inactive are the calls of the source. Unless noted, the call rests on the fitted dose curve; in most records, active means well fitted curve in the direction sought with a large enough effect; inconclusive means small, poorly fitted or top-dose-only effect, or another doubt; inactive means no such curve, though single readings can be large; an effect the other way counts as inactive or inconclusive.

A short description of experiment [1]: AP1 Signaling Pathway (AID 357; active means well fitted curve in either direction with a large enough effect, not every such curve was filed as active;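 further: ME-180 reporter cells stimulated with EGF at its EC50 level; on the % scale 0 is the no-effect control and ±100 the full control effect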). The note with it: ME-180 AP-1-bla reporter, EGF-induced, beta-lactamase ratio, 5 h. The method in brief:
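Read-out was the 460nm/530nm emission ratio (excitation 405nm) after CCF4 loading for 2.5 hours at room temperature. Cells carried an AP-1-driven beta-lactamase reporter, were stimulated with EC50 EGF plus compound for 5 hours, and AC50 values came from titrations.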

For experiment [2], the target named is Cytochrome P450 1A2 (Homo sapiens) (UniProt P05177). The experiment can be described thus: p450-cyp1a2 (AID 410; calls by dose curve; further: potency means the concentration at half of the fitted maximal effect;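 on activity change, negative = inhibition: -100% = full effect of reference inhibitor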). A digest of the protocol: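 Human CYP1A2 (20nM) demethylated Luciferin-ME at its Km (100uM) in 100mM KPO4. After 10 min compound preincubation, NADPH regeneration ran the reaction 60 min at room temperature. Luciferin was read by luminescence, normalized to 57 uM furafylline.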
Sequence of Cytochrome P450 1A2 (Homo sapiens) (P05177 whole entry, looked up): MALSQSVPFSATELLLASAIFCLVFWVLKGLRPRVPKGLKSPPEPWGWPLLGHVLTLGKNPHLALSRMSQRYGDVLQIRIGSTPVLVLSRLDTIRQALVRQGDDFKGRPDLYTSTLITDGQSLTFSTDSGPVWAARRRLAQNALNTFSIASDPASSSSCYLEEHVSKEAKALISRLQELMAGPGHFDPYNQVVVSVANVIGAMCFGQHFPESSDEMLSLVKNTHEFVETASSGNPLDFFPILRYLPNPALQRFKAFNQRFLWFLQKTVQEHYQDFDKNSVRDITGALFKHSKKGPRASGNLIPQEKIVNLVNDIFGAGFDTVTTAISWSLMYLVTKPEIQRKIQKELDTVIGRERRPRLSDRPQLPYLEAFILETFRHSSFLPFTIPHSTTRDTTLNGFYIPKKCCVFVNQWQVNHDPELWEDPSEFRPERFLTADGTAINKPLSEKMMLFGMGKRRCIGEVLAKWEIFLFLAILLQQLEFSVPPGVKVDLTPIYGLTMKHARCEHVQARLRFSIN

A short description of experiment [3]: NFAT Signaling Pathway (AID 444; active means well fitted curve in either direction with a large enough effect, not every such curve was filed as active;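 further: carbachol stimulus at about its EC50 of 1 µM final; on the % scale 0 is the no-effect control and ±100 the full control effect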). The note with it: Jurkat NFAT-bla M1, carbachol, beta-lactamase ratio, 5 h; at 38 µM (top of the series). A digest of the protocol: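 Jurkat cells carrying an NFAT-driven β-lactamase reporter and co-transfected muscarinic M1 receptor were treated with compound plus carbachol (1 uM final, an EC50 level) for 5 h at 37 °C. CCF4 loading followed for 1 h at RT; 460/530 nm ratio gave %activity.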

A short description of experiment [4]: Stat Signaling Pathway (AID 446; active means well fitted curve in either direction with a large enough effect, not every such curve was filed as active;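 further: ME-180 cervical cancer cells given 40 pM IL-6 alongside compound; SIE-controlled beta-lactamase reporter measured as 460/530 nm FRET emission ratio; on the % scale 0 is the no-effect control and ±100 the full control effect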). The note with it: ME-180 SIE beta-lactamase reporter, IL-6 stimulated, 5 h; at 38 µM (top of the series). The method in brief: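 ME-180 SIE-bla cells; overnight plating; cpd + IL-6 40 pM, 5 h, 37 C; LiveBLAzer 2.5 h RT; 460/530 nm emission ratio. Normalized to 300 pM IL-6 and 125 nM JAK inhibitor controls.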
Experiment [5] has as its target Glucocorticoid receptor (Homo sapiens) (UniProt P04150). The experiment can be described thus: GR-GFP Redistribution (AID 450;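 active means compounds whose dose series gives a full or clear partial fitted curve of increased nuclear translocation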; further: potency means the concentration at half of the fitted maximal effect). The conditions noted are these: U2OS GR-GFP nuclear translocation, laser cytometry, 2 h.
Experiment [6] has the same target. Nature of the experiment: GR-EFC Redistribution (AID 451; calls by dose curve; further: potency means the concentration at half of the fitted maximal effect). The conditions noted are these: CHO-K1 GR-EFC translocation, beta-gal luminescence, 2 h. A digest of the protocol: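 CHO-K1 cells stably expressing nuclear-localized β-gal enzyme acceptor and GR fused C-terminally to the enzyme donor fragment; ligand-driven nuclear translocation restores β-gal by complementation. Compounds titrated up to 46 uM final, 2 h at 37 °C; luminescence read.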

The target of experiment [7] is 3',5'-cyclic-AMP phosphodiesterase 4B (Homo sapiens) (UniProt Q07343). Nature of the experiment: qHTS Assay for Inhibitors of PDE-IV (AID 607; active means well fitted activation curve with a large enough effect in the main read-out, with a control signal flat, not every such curve was filed as active; further: % of control where 0% means no effect). The method in brief:
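ACTOne HEK293 cells carry a modified cAMP-gated CNG channel and express endogenous PDE4; plated 1000 cells/well, compounds up to 22.9 uM final. Membrane-potential dye fluorescence (ex 535/em 590) was read; parental cells received 10 uM forskolin + 100 uM RO 20-1724.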
(In general: Quantitative high-throughput screening tests each substance at several concentrations.)

Experiment [8] deals with Cytochrome P450 2C19 (Homo sapiens) (UniProt P33261). Nature of the experiment: qHTS Assay for Inhibitors and Substrates of Cytochrome P450 2C19 (AID 899). Further: nearly all actives have a fitted effect of over 60% in size. Further: potency means the concentration at half of the fitted maximal effect. The method in brief: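 NADPH-dependent conversion of Luciferin-H EGE (10uM, at KM) by 5nM enzyme in 50mM KPO4, 60 min at 37C following 10 min compound preincubation. Stopped with luciferin detection buffer; luminescence read after 20 min.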
Sequence of Cytochrome P450 2C19 (Homo sapiens) (P33261 whole entry, looked up): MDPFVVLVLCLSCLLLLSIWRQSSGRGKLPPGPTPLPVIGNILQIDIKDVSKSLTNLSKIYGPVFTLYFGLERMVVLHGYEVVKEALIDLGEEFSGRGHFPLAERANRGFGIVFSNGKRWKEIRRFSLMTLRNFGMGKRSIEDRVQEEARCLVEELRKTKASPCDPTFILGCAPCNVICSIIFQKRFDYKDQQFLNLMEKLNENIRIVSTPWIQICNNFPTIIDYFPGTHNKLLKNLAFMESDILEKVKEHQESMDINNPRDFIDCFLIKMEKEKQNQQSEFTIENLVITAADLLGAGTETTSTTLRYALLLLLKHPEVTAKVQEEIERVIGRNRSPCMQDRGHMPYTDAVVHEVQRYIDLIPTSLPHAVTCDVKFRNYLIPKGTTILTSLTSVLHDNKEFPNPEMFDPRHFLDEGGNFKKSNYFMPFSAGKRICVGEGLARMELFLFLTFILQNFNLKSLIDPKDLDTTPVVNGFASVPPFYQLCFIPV

A short description of experiment [9]: qHTS Assay for Lipid Storage Modulators (AID 1519; calls by dose curve). The note with it: Drosophila S3 cells, BODIPY lipid droplet/cell ratio, laser cytometry, cells loaded with oleic acid. The method in brief:
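Cells seeded at 5,000 per well were treated with compounds over a concentration series and loaded with oleic acid (400 uM, as added). Lipid droplet fluorescence (488 nm excitation, 500-530 nm channel) was read by laser-scanning cytometry and normalized to 20 uM Triacsin C.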

The target of experiment [10] is DNA dC->dU-editing enzyme APOBEC-3G (Homo sapiens) (UniProt Q9HC16). The experiment can be described thus: qHTS for inhibitors of Vif-A3G interactions: Validation (AID 588379). Further: 0% is about no effect. The method in brief:
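HeLa cells stably expressing Vif and A3G-eYFP, 700 cells/well, incubated overnight at 37 deg C, then exposed to compound overnight at 37 deg C. Inhibition of Vif-mediated degradation read as increased yellow fluorescence (Ex 488/Em 500-530) by laser-scanning cytometry.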

In experiment [11] the test system is Zika virus NS2B-NS3 protease. Nature of the experiment: Primary screen GU AMC qHTS for Zika virus inhibitors (AID 1347154).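 Further: 0% = no-inhibitor control and -100% = no-enzyme control; nearly all actives have a fitted effect of over 70% in size.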 A digest of the protocol:
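Unlinked Zika NS2B hydrophilic domain/NS3 protease domain noncovalent complex (25 nM final) in 10 mM Tris-HCl pH 8.0, 0.01% Tween 20, with AMC peptide substrate. Fluorescence (ex 340, em 450 nm) change over 15 min, room temperature; percent inhibition fitted to 4-parameter Hill equation.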

Experiment [12] in a line: Primary qHTS for small molecule stabilizers of the endoplasmic reticulum resident proteome: Secreted ER Calcium Modulated Protein (SERCaMP) assay (AID 1508630). Further: potency means the concentration at half of the fitted maximal effect. A digest of the protocol:
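GLuc-SERCaMP-expressing SH-SY5Y cells, pretreated 16 h with compound, are challenged with thapsigargin to empty ER calcium stores; after 4 h, coelenterazine is added directly to the medium and luminescence is imaged.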

Experiment [13] addresses Mitogen-activated protein kinase 10 (Mus musculus) (UniProt Q61831). The experiment can be described thus: JNK3 AlphaScreen Assay (AID 530; active means well fitted curve in either direction with a large enough effect, not every such curve was filed as active;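 further: kinase came from lysate of stimulated human HepG2 cells; signal reports phosphorylation of biotinylated GST-cJun 1-79 at Ser73 with 10 µM ATP; on the % scale 0 is the no-effect control and ±100 the full control effect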). The method in brief: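 JNK3 came from HepG2 lysates pre-activated with IL-1beta and TNF-alpha and phosphorylated biotinylated GST-cJun (1-79) at 10 uM ATP, pH 7.6, room temperature. Compounds were titrated. AlphaScreen signal used anti-phospho-cJun (Ser73) antibody.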
A general note: Bead proximity is the source of the signal in Alpha formats.

Experiment [14] addresses Ubiquitin carboxyl-terminal hydrolase 1 (Homo sapiens) (UniProt O94782). The experiment can be described thus: Inhibitors of USP1/UAF1: Pilot qHTS (AID 504865).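 Further: rhodamine fluorescence freed from ubiquitin-rhodamine substrate followed over time; top concentration of the series differs between compounds; on the % scale 0 is the no-effect control and ±100 the full control effect; nearly all actives have a fitted effect of over 35% in size.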 The method in brief:
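Kinetic fluorescence assay: 1nM USP1/UAF1, 15 min compound preincubation, then 150nM Ub-Rho; 480/540 nm.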

The target in experiment [15] is Guanine nucleotide-binding protein G(i) subunit alpha-1 (Homo sapiens) (UniProt P63096). Nature of the experiment: qHTS Assay for Inhibitors of RGS12 GoLoco Motif Activity (Green Fluorophore) (AID 879).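 Further: 0% = labeled peptide with Gαi1 and full inhibition = labeled peptide alone without protein; negative values mean loss of peptide binding seen as reduced polarization.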 A digest of the protocol:
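Fluorescence polarization assay: 50 nM Gαi1 with 10 nM FITC-labeled RGS12 GoLoco peptide in 10 mM Tris pH 7.5, 150 mM NaCl, 0.1 mM GDP, 0.05% NP40, 10 min at room temperature with compound.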

For experiment [16], the target named is Cytochrome P450 3A4 (Homo sapiens) (UniProt P08684). Nature of the experiment: qHTS Assay for Activators of Cytochrome P450 3A4 (AID 885). Further: nearly all actives have a fitted effect of over 65% in size. The method in brief: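 20nM CYP3A4 + 25uM Luciferin-PPXE (=KM), 200mM KPO4; cpd 10 min RT; NADPH regen, 60 min RT; stop w/ detection buffer, 20 min; luminescence. Normalized to 57 uM ketoconazole.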
Sequence of Cytochrome P450 3A4 (Homo sapiens) (P08684 whole entry, looked up): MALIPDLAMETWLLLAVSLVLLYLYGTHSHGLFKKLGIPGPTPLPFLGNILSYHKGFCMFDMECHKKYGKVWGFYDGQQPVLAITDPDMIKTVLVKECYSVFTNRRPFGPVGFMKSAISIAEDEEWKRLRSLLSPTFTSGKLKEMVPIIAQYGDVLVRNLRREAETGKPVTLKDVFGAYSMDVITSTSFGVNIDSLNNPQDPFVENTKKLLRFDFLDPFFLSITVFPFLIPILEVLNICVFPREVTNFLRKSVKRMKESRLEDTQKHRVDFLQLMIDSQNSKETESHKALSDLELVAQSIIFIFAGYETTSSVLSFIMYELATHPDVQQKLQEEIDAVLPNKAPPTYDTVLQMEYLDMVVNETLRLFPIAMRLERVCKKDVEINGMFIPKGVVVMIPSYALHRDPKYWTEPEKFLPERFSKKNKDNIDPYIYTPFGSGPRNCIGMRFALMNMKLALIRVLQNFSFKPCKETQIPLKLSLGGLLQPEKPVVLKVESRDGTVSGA
Experiment [17] can be described thus: qHTS Assay for Identification of Small Molecule Agonists for Thrombopoietin (TPO) Signaling Pathway (AID 917). Further: on the % scale 0 is the no-effect control and ±100 the full control effect. The method in brief: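 We measured Glycoprotein IIb promoter–luciferase output in IL-3-starved Ba/F3 murine cells expressing the human TPO receptor after 24 hrs at 37 C with compounds and 26 pM TPO.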
The target of experiment [18] is Pyruvate kinase (Leishmania mexicana) (UniProt Q27686). The experiment can be described thus: qHTS Validation Assay for Inhibitors of Leishmania Mexicana Pyruvate Kinase (AID 945).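 Further: 0% = DMSO only neutral control wells.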 A digest of the protocol:
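The enzyme is a highly purified E451W mutant of LmPYK used at 0.2 nM. It converts 0.5 mM PEP and 0.1 mM ADP over 1 h at room temperature; product ATP is quantified by luciferase luminescence relative to DMSO controls.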

For experiment [19], the target named is Pyruvate kinase PKM (Homo sapiens) (UniProt P14618). Nature of the experiment: qHTS Assay for Activators of Human Muscle Pyruvate Kinase (AID 954; active means well fitted curve in the direction sought with a large enough effect, not every such curve was filed as active;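 further: 0% = uninhibited enzyme and -100% = no enzyme or full thiadiazolimine inhibition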). A digest of the protocol: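 Luminescence from a luciferase ATP-detection/stop reagent reported PKM2 activity. Reactions contained 0.1 nM purified human enzyme, 0.5 mM PEP, 0.1 mM ADP and 7 mM MgCl2 at pH 7.2, run 1 h at RT.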
Sequence of Pyruvate kinase PKM (Homo sapiens) (P14618 whole entry, looked up): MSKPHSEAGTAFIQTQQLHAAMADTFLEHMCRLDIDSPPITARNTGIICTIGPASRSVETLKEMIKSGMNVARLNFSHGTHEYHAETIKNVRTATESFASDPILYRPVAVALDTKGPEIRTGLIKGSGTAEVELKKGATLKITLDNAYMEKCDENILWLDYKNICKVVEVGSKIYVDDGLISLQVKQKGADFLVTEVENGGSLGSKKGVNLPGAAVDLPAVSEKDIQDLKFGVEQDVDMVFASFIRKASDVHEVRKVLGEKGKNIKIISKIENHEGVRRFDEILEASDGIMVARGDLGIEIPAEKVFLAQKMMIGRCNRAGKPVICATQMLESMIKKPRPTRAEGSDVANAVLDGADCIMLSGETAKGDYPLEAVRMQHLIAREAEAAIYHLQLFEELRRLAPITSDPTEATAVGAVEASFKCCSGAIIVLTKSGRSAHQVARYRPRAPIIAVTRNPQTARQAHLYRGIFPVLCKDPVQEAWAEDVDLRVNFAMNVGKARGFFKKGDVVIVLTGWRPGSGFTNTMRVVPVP

In experiment [20] the target is alpha-glucosidase (Oryza sativa, rice) (UniProt Q653V4). The experiment can be described thus: Counterscreen for Glucocerebrosidase Inhibitors: qHTS Assay for Rice alpha-Glucosidase at pH 5.0 (AID 997).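 Further: 0% = full activity with enzyme and -100% = basal without enzyme.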 A digest of the protocol: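 Rice alpha-glucosidase (4 nM final) with 400 uM 4-methylumbelliferyl-alpha-D-glucopyranoside in citrate buffer pH 5.0, 20 min at room temperature, stopped at pH 10; fluorescence 365/440 nm, compounds 0.7 nM–77 uM, AC50 from Hill fits.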
(In general: Counterscreens check selectivity or assay interference.)

[21] abbreviates: measured here: cell count channel max response.
[22] abbreviates: measured here: lipid channel max response.

Sequence of DNA dC->dU-editing enzyme APOBEC-3G (Homo sapiens) (Q9HC16 whole entry, looked up): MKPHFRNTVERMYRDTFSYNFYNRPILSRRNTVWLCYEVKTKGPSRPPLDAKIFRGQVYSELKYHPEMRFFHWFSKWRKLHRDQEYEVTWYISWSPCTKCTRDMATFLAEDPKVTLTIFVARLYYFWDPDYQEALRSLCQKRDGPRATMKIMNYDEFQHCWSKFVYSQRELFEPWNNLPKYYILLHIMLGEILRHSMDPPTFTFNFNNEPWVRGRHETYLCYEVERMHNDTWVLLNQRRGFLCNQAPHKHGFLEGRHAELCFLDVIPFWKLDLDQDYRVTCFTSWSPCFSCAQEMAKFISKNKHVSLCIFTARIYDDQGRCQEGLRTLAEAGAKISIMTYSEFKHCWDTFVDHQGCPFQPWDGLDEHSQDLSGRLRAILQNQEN
Sequence of Ubiquitin carboxyl-terminal hydrolase 1 (Homo sapiens) (O94782 whole entry, looked up): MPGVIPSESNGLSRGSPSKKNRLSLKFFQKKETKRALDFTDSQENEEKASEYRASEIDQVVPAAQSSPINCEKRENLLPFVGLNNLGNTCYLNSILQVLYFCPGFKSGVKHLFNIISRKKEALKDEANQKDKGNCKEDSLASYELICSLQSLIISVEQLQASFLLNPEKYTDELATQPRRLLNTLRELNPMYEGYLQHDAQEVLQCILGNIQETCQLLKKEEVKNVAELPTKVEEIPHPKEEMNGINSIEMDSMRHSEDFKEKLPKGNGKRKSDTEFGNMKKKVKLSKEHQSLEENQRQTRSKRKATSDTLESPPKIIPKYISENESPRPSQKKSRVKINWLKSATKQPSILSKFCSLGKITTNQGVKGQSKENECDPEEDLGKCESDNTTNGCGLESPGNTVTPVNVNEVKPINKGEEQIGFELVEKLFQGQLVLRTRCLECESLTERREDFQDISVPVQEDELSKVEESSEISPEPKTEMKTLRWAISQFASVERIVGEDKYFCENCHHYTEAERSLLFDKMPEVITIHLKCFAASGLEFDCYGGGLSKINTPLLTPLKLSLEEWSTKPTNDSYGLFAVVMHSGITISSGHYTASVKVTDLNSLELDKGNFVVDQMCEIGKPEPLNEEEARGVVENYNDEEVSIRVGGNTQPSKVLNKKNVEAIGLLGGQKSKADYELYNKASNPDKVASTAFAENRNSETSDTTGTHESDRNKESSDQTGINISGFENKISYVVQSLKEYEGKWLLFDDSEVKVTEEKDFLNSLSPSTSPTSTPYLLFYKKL
Sequence of Glucocorticoid receptor (Homo sapiens) (P04150 whole entry, looked up, the tested form may be a part): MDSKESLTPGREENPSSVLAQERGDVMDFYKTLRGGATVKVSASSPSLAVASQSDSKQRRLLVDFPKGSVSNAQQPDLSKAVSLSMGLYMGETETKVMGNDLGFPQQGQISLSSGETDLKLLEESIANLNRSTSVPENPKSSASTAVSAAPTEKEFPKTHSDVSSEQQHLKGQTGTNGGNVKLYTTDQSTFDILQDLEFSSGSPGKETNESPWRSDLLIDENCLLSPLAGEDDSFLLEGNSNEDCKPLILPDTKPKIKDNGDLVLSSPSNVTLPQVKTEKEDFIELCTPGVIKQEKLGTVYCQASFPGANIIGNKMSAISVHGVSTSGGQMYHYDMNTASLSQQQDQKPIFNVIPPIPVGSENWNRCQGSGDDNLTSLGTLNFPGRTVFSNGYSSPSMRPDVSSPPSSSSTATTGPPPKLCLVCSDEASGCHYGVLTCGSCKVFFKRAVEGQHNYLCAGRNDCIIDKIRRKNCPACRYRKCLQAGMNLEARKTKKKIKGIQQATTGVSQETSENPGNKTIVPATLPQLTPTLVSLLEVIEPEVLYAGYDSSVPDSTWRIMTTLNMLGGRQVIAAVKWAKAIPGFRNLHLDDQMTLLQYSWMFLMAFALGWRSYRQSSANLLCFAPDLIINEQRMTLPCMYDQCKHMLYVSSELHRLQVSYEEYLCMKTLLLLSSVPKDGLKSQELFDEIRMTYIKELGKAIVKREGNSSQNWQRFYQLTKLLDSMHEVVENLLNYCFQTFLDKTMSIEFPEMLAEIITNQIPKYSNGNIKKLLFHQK
Sequence of 3',5'-cyclic-AMP phosphodiesterase 4B (Homo sapiens) (Q07343 whole entry, looked up): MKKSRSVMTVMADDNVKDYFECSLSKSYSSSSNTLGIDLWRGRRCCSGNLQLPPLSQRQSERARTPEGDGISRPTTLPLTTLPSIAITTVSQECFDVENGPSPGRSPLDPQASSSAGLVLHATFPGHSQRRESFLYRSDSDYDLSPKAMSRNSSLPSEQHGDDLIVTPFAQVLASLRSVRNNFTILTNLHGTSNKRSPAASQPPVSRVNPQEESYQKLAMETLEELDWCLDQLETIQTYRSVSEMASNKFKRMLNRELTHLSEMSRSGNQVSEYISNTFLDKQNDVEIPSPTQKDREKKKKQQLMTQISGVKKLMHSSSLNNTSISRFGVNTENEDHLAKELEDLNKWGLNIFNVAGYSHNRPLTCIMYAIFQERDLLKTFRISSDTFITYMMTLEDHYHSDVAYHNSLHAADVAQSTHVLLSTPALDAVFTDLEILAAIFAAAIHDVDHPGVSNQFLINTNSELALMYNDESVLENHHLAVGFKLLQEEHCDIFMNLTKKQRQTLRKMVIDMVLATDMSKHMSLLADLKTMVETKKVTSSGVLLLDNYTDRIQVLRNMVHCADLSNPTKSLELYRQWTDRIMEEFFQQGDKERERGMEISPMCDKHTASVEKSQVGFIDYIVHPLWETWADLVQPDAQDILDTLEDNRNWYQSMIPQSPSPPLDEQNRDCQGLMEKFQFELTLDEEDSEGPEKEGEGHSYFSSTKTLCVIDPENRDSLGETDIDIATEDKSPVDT

For the compound `CC(C)[C@@H]1[C@H]2CC[C@H](C2)[C@H]1N`, the figures for the activity change, negative = inhibition in experiment [1] (at 38 µM (top of the series)), in experiment [3] and in experiment [9] (at 57.5 µM (top of the series)) were 17.6% (inactive), 2.88% (inactive) and -6.29% (inactive), respectively. The Potency entry is “inactive and 31.6 µM (active)” in [2]; > 46 µM (inactive) in experiment [5]; > 46 µM (inactive) in experiment [6]; 1 µM (active) in experiment [12]. In experiment [4], the activity, negative = inhibition is 4.64% (inactive). Besides, the Potency entry in experiment [7], in [8], in experiment [10] and in experiment [11] was “inactive” each time. The max response in experiment [9] (setting [21]) was -11.1%; in experiment [9] (setting [22]), -17.5%.
As for `C[C@H](C[C@H](N)C(=O)O)C(=O)O`, the Potency in experiment [2] is 31.6 µM (active); in experiment [5], > 46 µM (inactive); in experiment [6] it was > 46 µM (inactive). The Potency result in [13], in [7], in [14], in [10], in [11] and in experiment [12] was “inactive” throughout. Besides, the activity change, negative = inhibition in experiment [9] (at 57.5 µM (top of the series)) was -1.92% (inactive). Further, the max response was -13.2% in experiment [9] (setting [21]) and -13.5% in [9] (setting [22]).
Take `O=C(O)COc1ccc(OCCNC[C@@H](O)COc2ccccc2)cc1`: the results for the Potency in experiment [2], in experiment [5] and in experiment [6] were 39.8 µM (active), > 46 µM (inactive) and > 46 µM (inactive), respectively. Further, the Potency result in experiment [13], in experiment [14], in experiment [10], in experiment [11] and in experiment [12] was “inactive” in each case. In [9] (at 57.5 µM (top of the series)), the activity change, negative = inhibition was 3.49% (inactive). Also, the max response in experiment [9] (setting [21]) is 8.13%; in [9] (setting [22]), 11.4%.
Turning to `N[C@@H](C(=O)O)c1ccc(P(=O)(O)O)cc1`, the Potency in [2] was 20 µM (active); in experiment [5], > 46 µM (inactive); in experiment [6], > 46 µM (inactive). For the same compound, the Potency result in experiment [13], in [7], in [14], in experiment [10], in experiment [11] and in experiment [12] was “inactive” throughout. In [9] (at 57.5 µM (top of the series)), the activity change, negative = inhibition was 2.44% (inactive). Further, the max response in [9] (setting [21]) turned out to be 3.42%; in experiment [9] (setting [22]), 7.2%.
Consider `CCCCCCCCCCCCCCCC(=O)NC(C)C`, for which the Potency entry in [2], in experiment [13], in experiment [7], in experiment [10], in experiment [11] and in experiment [12] was “inactive” throughout. The Potency in [5] and in experiment [6] was > 46 µM (inactive) in each case. In addition, the activity change, negative = inhibition in [9] (at 57.5 µM (top of the series)) was 0.0182% (inactive). Further, the max response is -14.5% in [9] (setting [21]) and -16.6% in experiment [9] (setting [22]).
For the compound `N[C@H](C(=O)O)c1ccc(C(=O)O)cc1`, the Potency entry in experiment [2], in experiment [13], in experiment [10], in experiment [11] and in experiment [12] was “inactive” throughout. For the same compound, the Potency in experiment [5] and in [6] was > 46 µM (inactive) throughout. Also, the activity change, negative = inhibition in [9] (at 57.5 µM (top of the series)) was -2.07% (inactive). Further, the results for the max response in experiment [9] (setting [21]) and in [9] (setting [22]) were -4.05% and -7.12%, respectively.
Take `CC1=C(\C=C/C(C)=C/C=C\C(C)=C\C(=O)O)C(C)(C)CCC1`: the activity change, negative = inhibition in experiment [1] (at 17.2 µM (top of the series)) is -3.06% (inactive) and -11.4% (inactive); in [1] (at 38 µM (top of the series)), -26.4% (inactive) and 3.96% (inactive); in experiment [3] it was 4.1% (inactive); in experiment [9] (at 25.7 µM (top of the series)), 0.599% (inactive) and 0.957% (inactive). For the same compound, the Potency result in experiment [2] is “inactive and 20 µM (active)”; in experiment [5], > 46 µM (inactive) and > 20.6 µM (inactive); in experiment [6] it was > 46 µM (inactive) and > 20.6 µM (inactive); in experiment [8] it was “inactive and 5.01 µM (active) and 12.6 µM (active)”. Also, the Potency entry in experiment [13], in experiment [7], in experiment [16], in [17], in experiment [18] and in experiment [14] was “inactive” throughout. In addition, the Potency result in experiment [10], in experiment [11] and in experiment [12] was “inactive” throughout. Further, the result in [15], in experiment [19] and in experiment [20] was inactive. For the same compound, the max response in experiment [9] (setting [21]) is -6.58% and 5.14%; in experiment [9] (setting [22]), -6.6% and 8.88%.
